# Measured values reported in ChEMBL document CHEMBL3988442, “University of Dundee, Small-Polar-MMV Screening Library” (2021).
# The whole screen tested about 66,000 compounds, of which about 960 (1.5%) showed an effect of 50% or more. The sample as a whole holds a higher share of strong results than the screen did.
# System: Trypanosoma brucei
# Test: Trypanosoma brucei 72 hour study
# Assay type: functional, organism-based
# Design: scale not given: in the data most compounds retested in dose-response had high values
Compound,"Percent Effect (30 µM, 30.03 µM) [%]","Percent Effect (30.3 µM, […]) [%]"
Cc1ccc2c(c1)C(NC(C)C)CC21CCNCC1.Cl (stereo not drawn),,-30.38
Cn1nc(CN2CCCCC(N)C2)c2c(Cl)cccc21 (stereo not drawn),,88.2
CC(C)CN1CCC2(C1)CN(c1ncccn1)C2.O=C(O)C(F)(F)F,-1.682,
COc1c(C2SCC(=O)Nc3[nH]ncc32)cc2c(c1OC)OCO2 (stereo not drawn),,46.19
c1cnc(N2CCCC3(CCN(Cc4cccs4)C3)C2)nc1 (stereo not drawn),,-58.76
COc1ccccc1C1SCC(=O)Nc2n[nH]cc21 (stereo not drawn),40.76,
COC(=O)c1ccc(C2SCC(=O)Nc3c2cnn3C2CCCC2)cc1 (stereo not drawn),9.206,
CN(C)Cc1cncc2c1CCN(C1CCOCC1)C2.Cl.Cl.Cl,,-35.22
CCOC(=O)[C@@H]1[C@@H](c2ccccc2)CN2CCNC[C@H]12,,-24.8
Cc1ccc2c(c1)C(NC1CC1)CC21CCNCC1.Cl (stereo not drawn),,51.53
CCN1C[C@@H]2[C@@H](OC)CCN(C(=O)Cc3ccsc3)[C@@H]2C1.O=C(O)C(F)(F)F,,-11
Cc1cc(N2CCC(NC(C)Cc3ccsc3)CC2)nc(N)n1 (stereo not drawn),101,
O=C1CSC(c2cccs2)c2cnn(C3CCCC3)c2N1 (stereo not drawn),106.7,
COCCN1CCC12CCN(C(=O)c1ccc(C)nc1)C2.O=C(O)C(F)(F)F (stereo not drawn),,8.313
O=C(O)C(F)(F)F.c1cnc(N2C[C@H]3CCN(Cc4ccncc4)C[C@H]3C2)nc1,,-2.942
CCC1CNCc2cc3c(OC)ccc(OC)c3nc2O1 (stereo not drawn),,8.287
CN1CC2(CCNCC2)CC1C(=O)NCCCNc1cccnc1 (stereo not drawn),,-6.231
Cc1cc(CC(C)NC2CCN(CC(C)C)CC2)[nH]n1 (stereo not drawn),11.44,
COCCN1CCN(S(C)(=O)=O)Cc2ccc(C)nc21.O=C(O)C(F)(F)F,,-28.84
Cn1ccc2c(C(=O)NC3CN4CCC3CC4)cccc21 (stereo not drawn),-26.79,
CC1CN(CCc2ccncc2)CCO1 (stereo not drawn),-38.53,

Compound,"Percent Effect (30 µM, 30.03 µM) [%]","Percent Effect (30.3 µM, […]) [%]"
CCc1ccc(CN2CC[C@@H]3NC(=O)CC[C@@H]32)o1.O=C(O)C(F)(F)F,,-13.17
O=C(O)C1CC2(CCN(c3nccc4ccccc34)CC2)CN1 (stereo not drawn),23.73,
Fc1cccc(CN2CCC3(CCN3c3ncccn3)C2)c1.O=C(O)C(F)(F)F (stereo not drawn),,-29.27
CN(c1ncccc1C#N)C1CCN(CCc2ccncc2)CC1,-5.163,
CN(C)CCN1CCN(Cc2cccs2)Cc2cccnc21.O=C(O)C(F)(F)F.O=C(O)C(F)(F)F.O=C(O)C(F)(F)F,,-59.56
Cc1ccc2c(c1)C1(CCNCC1)CC2NC1CC1.Cl.Cl (stereo not drawn),,15.24
Cc1cccc(CN2CC[C@H]3OCC[C@@]3(C(=O)N3CCCO3)C2)n1.O=C(O)C(F)(F)F.O=C(O)C(F)(F)F,,-52.48
O=C(O)C(F)(F)F.O=C(O)C(F)(F)F.O=C(O)C(F)(F)F.c1cc(COC[C@]23COC[C@H]2CN(Cc2ccncc2)C3)ccn1,-36.39,
Cn1ncc2c(NC3CN4CCC3CC4)nc(-c3ccncc3)nc21 (stereo not drawn),,99.69
Cc1cccc(CN2CCC[C@@H]3CN(C(=O)c4ccco4)C[C@@H]32)n1.O=C(O)C(F)(F)F,-18.06,
COc1ccc(C2SCC(=O)Nc3n[nH]cc32)c(OC)c1OC (stereo not drawn),-21.04,
O=C(O)C(F)(F)F.O=C(O)C(F)(F)F.c1cc(COC[C@]23COC[C@H]2CN(CC2CCC2)C3)ccn1,51.43,
O=C(NCc1ccccn1)[C@]12COC[C@H]1CN(Cc1ccsc1)C2.O=C(O)C(F)(F)F.O=C(O)C(F)(F)F,,-46.8
O=C(O)C(F)(F)F.O=C(O)C(F)(F)F.c1ccc(N2CC[C@@H]3CN(Cc4ccncc4)CCO[C@@H]3C2)cc1,,99.05
Cc1cccc(CN2C[C@@H]3COC[C@H](NS(C)(=O)=O)[C@@H]3C2)n1.O=C(O)C(F)(F)F.O=C(O)C(F)(F)F,,-15.48
CCO[C@@H]1CC[C@H]2[C@H]1OCCN2CC1CCC1.O=C(O)C(F)(F)F,-19.35,
CNC(=O)c1ccc2c(c1)C1(CCN(C(C)C)CC1)C(=O)N2.O=C(O)C(F)(F)F,,-29.31
O=C(O)C(F)(F)F.O=C(O)C(F)(F)F.c1cnc(N2CC[C@@H]3CN(Cc4ccncc4)CCO[C@@H]3C2)nc1,,-15.11
O=C(Cc1ccccc1)N1CCC2(CCN2Cc2ccc(F)cc2)C1.O=C(O)C(F)(F)F (stereo not drawn),,10.12
CCCN1C(=O)CC2(CCCNC2)C1=O.Cl (stereo not drawn),,-8.6
CC(C)n1ccc2ccc(C(=O)NC3CN4CCC3CC4)cc21 (stereo not drawn),-12.75,

Compound,"Percent Effect (30 µM, 30.03 µM) [%]","Percent Effect (30.3 µM, […]) [%]"
Cc1cc(CN2C[C@@H]3COC[C@H](C(=O)N4CCCCO4)[C@@H]3C2)no1.O=C(O)C(F)(F)F,,-104.8
CC(Cc1cccc(F)c1)NCc1cnc(N2CCN(C)CC2)nc1 (stereo not drawn),94.94,
O=C1CSC(c2ccc3c(c2)OCO3)c2cnn(C3CCCCC3)c2N1 (stereo not drawn),6.351,
CC(C)N(C)Cc1cncc2c1CCN(CC(=O)N(C)C)C2.Cl.Cl.Cl,,7.599
Cc1cc(N2CCC(NC(C)Cc3ccsc3)CC2)nc(C)n1 (stereo not drawn),18.53,
CN(C)CCOCc1cncc2c1CCN(C1CCOC1)C2.O=C(O)C(F)(F)F.O=C(O)C(F)(F)F.O=C(O)C(F)(F)F (stereo not drawn),,-50.42
O=C(O)C(F)(F)F.O=S(=O)(C1CC1)N1CCOC2(CCCN(Cc3ccccn3)C2)C1 (stereo not drawn),,-44.45
COCCN1CCN(c2ccc(C)nn2)Cc2ccc(C)nc21.O=C(O)C(F)(F)F.O=C(O)C(F)(F)F,,6.262
Cc1nc(CN2CCO[C@@H]3CC(COc4ccccn4)C[C@H]32)cs1.O=C(O)C(F)(F)F.O=C(O)C(F)(F)F (stereo partly drawn),,-42.66
Cc1noc(C)c1CN1C[C@@H]2COC[C@@H](C(=O)N3CCCO3)[C@@H]2C1,,79.91
COCc1cncc2c1CCN(Cc1cccs1)C2.O=C(O)C(F)(F)F.O=C(O)C(F)(F)F,,-85.33
COc1ccc(OC)c(C2SCC(=O)Nc3n[nH]cc32)c1 (stereo not drawn),38.65,
CN1CCN(S(=O)(=O)c2cccc(F)c2)Cc2cccnc21.O=C(O)C(F)(F)F,,-5.986
CCC1CCCCN1CCc1ccncc1 (stereo not drawn),,96.43
O=C(O)C(F)(F)F.O=C(O)C(F)(F)F.O=C([C@H]1C[C@H]2OCC[C@H]2N(Cc2cccnc2)C1)N1CCCCO1,,-300.7
Cc1cccc(-c2ncc(CNC(C)Cc3ncccc3C)cn2)c1 (stereo not drawn),,-134.7
c1cnc(N2CCCC3(CCN(Cc4ccsc4)C3)C2)nc1 (stereo not drawn),44.57,
CCC1CNCc2cc3c(C)ccc(C)c3nc2O1 (stereo not drawn),,58.28
OCC1N(Cc2ccco2)[C@H]2CC[C@]1(O)CC2 (stereo partly drawn),,-9.73
COc1cc(C2SCC(=O)Nc3[nH]ncc32)c(OC)c2c1OCO2 (stereo not drawn),,5.203
O=C(Nc1cccnc1)[C@H]1CN(Cc2nccs2)C[C@H]2OCC[C@@H]12.O=C(O)C(F)(F)F.O=C(O)C(F)(F)F.O=C(O)C(F)(F)F,6.623,

Compound,"Percent Effect (30 µM, 30.03 µM) [%]","Percent Effect (30.3 µM, […]) [%]"
O=C(O)C(F)(F)F.O=C(O)C(F)(F)F.c1cc(COC[C@]23COC[C@H]2CN(Cc2ccsc2)C3)ccn1,16.71,
COc1cc(C2SCC(=O)Nc3ccsc32)cc(OC)c1O (stereo not drawn),23.79,
CN1CC[C@H]2OCC[C@@]2(C(=O)NCCc2ccccn2)C1.O=C(O)C(F)(F)F.O=C(O)C(F)(F)F,,-17.73
COc1cc(C2SCC(=O)Nc3[nH]ncc32)cc2c1OCO2 (stereo not drawn),,86.32
O=C(NC[C@]12COC[C@H]1CN(Cc1cccnc1)C2)c1ccsc1.O=C(O)C(F)(F)F.O=C(O)C(F)(F)F,39.91,
Cc1noc(C)c1CN1C[C@@H]2COC[C@H](C(=O)N3CCCO3)[C@@H]2C1,,-103.2
COCCN1CCC2(COCc3cnc(-c4ccccc4)nc32)C1.O=C(O)C(F)(F)F (stereo not drawn),,-55.77
O=C(C[C@@H]1COC[C@H]2CN(Cc3cccnc3)C[C@@H]12)NCC1CC1.O=C(O)C(F)(F)F.O=C(O)C(F)(F)F,,-16.86
Cc1cccc(CN2C(=O)C[C@H]3[C@@H]2CCN3CC2CC2)n1.O=C(O)C(F)(F)F.O=C(O)C(F)(F)F,,9.244
O=C(NCc1cnn2cccnc12)C1CC2(CCNCC2)CN1 (stereo not drawn),54.89,
Cc1cccc(-c2ncc(CNC(C)Cc3ccncc3)cn2)c1 (stereo not drawn),,-157.2
Cl.Cl.NCC1[C@H]2CN(CCc3ccccc3)C[C@@H]12 (stereo partly drawn),,0.5802
Fc1ccccc1CN1CCCC2(CCN(c3ncccn3)C2)C1 (stereo not drawn),,102.7
COc1cc(C2SCC(=O)Nc3n[nH]cc32)cc(OC)c1O (stereo not drawn),53.45,
O=C(O)C(F)(F)F.O=C(O)C(F)(F)F.O=C(O)C(F)(F)F.c1cncc(CN2CCN3C[C@H](Oc4cncnc4)C[C@H]3C2)c1,,-85.06
O=C(C1CCOCC1)N1C[C@H]2CNC[C@H]2C1,,14.48
COCCN1CCN(c2cccc(C)n2)Cc2ccc(C)nc21.O=C(O)C(F)(F)F.O=C(O)C(F)(F)F,,60.56
COc1cc(OC)c(C2SCC(=O)Nc3n[nH]cc32)cc1OC (stereo not drawn),60.77,
COc1ncccc1CN1C[C@H]2CCN(c3ncccn3)C[C@H]2C1.O=C(O)C(F)(F)F,,-7.481
Cc1noc(C)c1CN1CC[C@H]2OCC[C@@]2(C(=O)N2CCCC2)C1.O=C(O)C(F)(F)F,-22.78,
